From PubChem BioAssay
Most compounds without a hit are left out; they make up all but 2.4% or so of the library.
D2 antagonist: HTS Assay for Allosteric Antagonists of the Human D2 Dopamine Receptor: Primary Screen for Antagonists. HEK293 TREx D2 cells, calcium flux, dopamine EC80. inhibition, % at 10 µM. D(2) dopamine receptor (Homo sapiens), P14416. AID 485344, 2010. 2% of 340,000 active; in the data active means inhibition above about 30%; inactive means below that, where a call was filed; further: 0% is about no effect
Target sequence (P14416 whole entry, looked up): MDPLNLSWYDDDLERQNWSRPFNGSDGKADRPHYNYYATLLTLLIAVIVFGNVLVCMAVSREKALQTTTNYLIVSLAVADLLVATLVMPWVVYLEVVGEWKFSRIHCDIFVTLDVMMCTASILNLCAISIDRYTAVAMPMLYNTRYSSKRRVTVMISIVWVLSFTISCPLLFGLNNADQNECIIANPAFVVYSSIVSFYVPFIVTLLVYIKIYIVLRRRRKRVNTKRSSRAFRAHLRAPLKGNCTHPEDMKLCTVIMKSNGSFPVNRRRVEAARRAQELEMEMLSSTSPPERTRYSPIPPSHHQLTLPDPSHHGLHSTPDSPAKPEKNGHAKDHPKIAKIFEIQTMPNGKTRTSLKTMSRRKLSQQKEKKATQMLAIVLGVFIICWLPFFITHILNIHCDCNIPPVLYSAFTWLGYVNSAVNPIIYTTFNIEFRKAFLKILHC
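Overnight-induced (tetracycline, 30 C) HEK293 T-REx cells carrying force-coupled D2 receive a no-wash calcium dye, then compound, then EC80 dopamine at 180 s; signals are read kinetically throughout.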
D2 ag-1: HTS Assay for Allosteric Agonists of the Human D2 Dopamine Receptor: Primary Screen for Agonists; HEK293 T-REx D2 cells, calcium flux agonist mode; 0.53% of 340,000 active; activation, % at 2 µM; AID 485358, 2010; D(2) dopamine receptor (Homo sapiens), P14416;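 active means activation over 3 SD above normal in the single-dose calcium agonist read, cut at about 30% in these data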; further: 0% is about no effect
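Tetracycline-induced HEK293 Trex cells with D2 receptor force-coupled to calcium signaling, plated overnight at 30 C and loaded with no-wash calcium dye. Calcium flux read kinetically for 180 s after compound addition; responses flag agonists.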
D2 ag-2: Beta-Arrestin HTS for Positive Allosteric Modulators of the Human D2 Dopamine Receptor: Agonists; D(2) dopamine receptor (Homo sapiens), P14416; DiscoveRx PathHunter D2 beta-arrestin, luminescence, 90 min; 100% = 57 uM dopamine signal; activation, % (test concentration not listed); 0.084% of 360,000 active; AID 624465, 2012; in the data active means activation above about 40%
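DiscoveRx PathHunter D2 beta-arrestin cells (2,100/well) attached overnight, then compound-stimulated 90 min at 37 C in HBSS/10 mM HEPES/0.1% Tween-20 buffer; beta-galactosidase complementation read by luminescence after 1 h at ambient temperature. Dopamine 57 uM final (EC100) as control.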
D2 PAM-1: Beta-Arrestin HTS for Positive Allosteric Modulators of the Human D2 Dopamine Receptor: Potentiators. DiscoveRx D2 beta-arrestin cells, luminescence, 90 min; 100% = 57 uM dopamine signal. D(2) dopamine receptor (Homo sapiens), P14416. 0.23% of 360,000 active. potentiation, % (no concentration beside the values). AID 624464, 2012; in the data active means potentiation above about 50%
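PathHunter beta-arrestin assay in DiscoveRx D2 cells. Compounds were added with an EC20 of dopamine (50 nM final) for 90 min at 37 deg C. Luminescence was read 1 h after detection reagent, with 57 uM dopamine as the EC100 control.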
D2 PAM-2: HTS Assay for Positive Allosteric Modulators of the Human D2 Dopamine Receptor: Primary Screen for Potentiators. D(2) dopamine receptor (Homo sapiens), P14416. AID 485347, 2010. 0.34% of 340,000 active. HEK293 T-REx D2, calcium flux, EC20 dopamine potentiation. potentiation, % at 10 µM;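 active means potentiation over 3 SD above the plate norm, cut at about 30% in these data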; further: 0% is about no effect
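Tetracycline-induced HEK293 T-REx cells force-coupled to calcium signalling expressed D2; compounds were pin-added after a 10 s baseline, read kinetically 180 s, then an EC20 dopamine challenge followed with a further 180 s calcium read.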
Starred values were filed as active, the others as inactive; ? = inconclusive; nt = not tested or not shown; ! = not confirmed by another sample.

SMILES	D2 antagonist	D2 ag-1	D2 ag-2	D2 PAM-1	D2 PAM-2
Cc1ccc(N2CC(C(=O)Nc3ccc4c(c3)OCO4)CC2=O)cc1C (centres undefined)	0	-2	-2	-5	31*
COc1cc(C2=NOC(C(=O)Nc3ccc(C)cc3)C2)cc(OC)c1OC (centres undefined)	57*	-1	-3	9	11
O=C(Cc1ccccc1)N1CCN(C(=O)c2cccs2)CC1	-5	1	0	-10	9
O=C(CSc1nnc(-c2cccc(F)c2)o1)N1CCCC1	32*	0	-4	-4	0
COc1cc2c(cc1OC)C(COc1ccc3c(C)cc(=O)oc3c1)N(C(=O)c1cccc(C)c1)CC2 (centres undefined)	nt	0	nt	nt	-11
Cc1cc(C(=O)OCC(=O)Nc2cc(S(=O)(=O)N(C)C)ccc2Cl)c2ccccc2n1	10	0	-1	-6	-14
NC(=O)CC(NC(=O)c1cccc(Br)c1)c1ccc(NCC2CC2)c([N+](=O)[O-])c1 (centres undefined)	38*	0	-3	-11	-9
CCN(CC)CCN1C(=O)C(=O)/C(=C(/O)c2ccc(Cl)cc2)C1c1ccncc1 (centres undefined)	40*	0	2	-6	2
c1cc2c3c(cccc3c1)NC(c1ccc3c(c1)OCO3)N2	-16	2	44*	3	-9
O=C(CSC1=NS(=O)(=O)c2cc(F)ccc2N1)NCCc1ccccc1	24	36*	-5	-19	-6
COc1ccccc1CCNS(=O)(=O)c1c(C)n(C)c(=O)n(C)c1=O	3	0	-6	-7	32*
COCCCn1c(SCc2ccccc2F)nc2c(sc3ccccc32)c1=O	nt	-4	nt	nt	2
COc1ccc(N2CCN(C(=O)CCNS(=O)(=O)c3ccc(C)cc3)CC2)cc1	12	-1	-7	0	7
COC(=O)CCCCCNc1ccc(C(=O)OC)cc1N	-5	37*	-1	8	-34
CC(=O)c1c(C)oc2c1cc(O)c1ccccc12	2	0	0	-7	-23
CC(C)(C)C(=O)COC(=O)CCc1nc2ccccc2[nH]c1=O	31*	1	3	1	11
CCc1noc(-c2ccc(N(C)Cc3ccc(OC)cc3)c([N+](=O)[O-])c2)n1	nt	nt	nt	nt	2
CC(C)N(C(=O)N1CCN(c2ccnc3cc(Cl)ccc23)CC1)C(C)C	31*	-1	3	12	-8
COc1ccc(OCC(=O)OCC(=O)NCc2ccco2)cc1	2	1	-4	-5	-5
Cc1cccc(CNC(=O)c2cccc(NC(=O)N3CCSc4ncccc43)c2)c1	nt	0	nt	nt	6
COc1cc(Cl)c(C)cc1NC(=O)CC1Oc2ccccc2NC1=O (centres undefined)	nt	0	nt	nt	-5
Cc1cccc(NC(=O)CSc2nnc(-c3cnccn3)n2Cc2ccco2)c1	-12	0	-4	-18	25
COc1cc2c(cc1OC)n(CC(=O)c1ccc(F)cc1)c(=O)n1nc(CCn3nc(C)cc3C)nc21	nt	nt	nt	nt	-11
CC1CC(C)(C)Nc2ccc(OC(=O)c3ccco3)cc21 (centres undefined)	0	1	?	112*	10
O=[N+]([O-])c1nn(-c2ccc3c(c2)OCCO3)n(O)c1=NC1CCCCCC1	-13	0	?	85*	5
SMILES	D2 antagonist	D2 ag-1	D2 ag-2	D2 PAM-1	D2 PAM-2
CCSc1nnc(NC(=O)c2c(-c3ccccc3Cl)noc2C)s1	109*	1	-3	23	15
O=C(Nc1ccc(F)c(Cl)c1)C1CCCN(c2cnccn2)C1 (centres undefined)	8	0	1	-30	32*!
Cc1ccc(Cn2c(=O)n(CCCCC(=O)NCCc3ccc(Cl)cc3)c(=O)c3ccccc32)cc1	nt	3	nt	nt	5
Cc1cc(C)nc(SCCCNCc2ccc(Br)cc2)n1	59*	1	-2	-8	-29
Cc1oc2ccc(O)c(CN(C)Cc3ccccc3)c2c1C(=O)Nc1cccc(Cl)c1C	nt	-1	nt	nt	9
O=C(Nc1nnc(-c2ccccc2)o1)c1nc2ccccc2s1	8	44*	-12	-18	-11
O=C(CSCc1ccc(Cl)cc1Cl)Nc1ccc(O)cc1C(=O)O	21	3	12	59*	3
Nc1nn(S(=O)(=O)c2ccccc2)cc1-c1ccc([N+](=O)[O-])cc1	-4	0	?	74*	10
CCCCOc1ccc(C2c3c(oc4ccc(C)cc4c3=O)C(=O)N2CCCN(C)C)cc1OCC (centres undefined)	nt	1	nt	nt	-13
CN1CCN(C(c2cccs2)c2nnnn2Cc2ccc(F)cc2)CC1 (centres undefined)	42*	0	-3	0	8
COc1ccc(S(=O)(=O)NCc2cccnc2)cc1	8	-1	-5	-3	-7
CC1CCCC(NC(=O)CC2Nc3ccccc3NC2=O)C1C (centres undefined)	30*	0	-2	-5	0
CCOC(=O)CSc1nc(C)nc2c1sc1nc(C)c(C(C)=O)c(-c3ccc(OC)cc3)c12	40*	3	-2	-9	5
O=C(NC1CCCC1)c1ccc(CSc2nc3cccnc3n2Cc2ccccc2F)cc1	nt	-2	nt	nt	7
CCOCCCN(C)C1CCN(C(=O)c2oc3ccccc3c2NC(=O)COc2ccc(F)cc2)CC1	50*	1	-8	-37	-26
C=CCN1C=CC(=CC=C(C#N)C#N)C=C1	7	53*	0	-17	6
COC(=O)c1sccc1NC(=O)Nc1ccc(Cl)c(Cl)c1	44*	0	5	-15	-6
Cc1cc(C)c2nc(N3CCCC(C(=O)NCc4ccccc4F)C3)sc2c1 (centres undefined)	nt	0	nt	nt	-3
Cc1ccc(C(=O)O/N=C(\N)c2cccnc2)cc1[N+](=O)[O-]	-5	0	7	66*	-3
O=C(NCCNc1ccc([N+](=O)[O-])cc1)c1ccccc1Br	-20	1	0	-5	34*
COc1ccc(N2C(=O)CCC2=O)cc1	34*	0	-2	4	17
CCOC(=O)c1sc(NC(=O)c2c(-c3ccccc3)c(-c3ccccc3)nn(C)c2=O)nc1C	nt	nt	nt	nt	4
COc1cc(C(=O)Nc2ccc(-c3nc4ccccc4o3)c(O)c2)cc(OC)c1OC	nt	0	nt	nt	-17
